In all, about 370,000 compounds went through this assay and about 1,100 (0.3%) were called active. Not shown: some 1% with an inconclusive outcome. Calls come from the whole dose curve; as a rule, active = well fitted activation curve with a large enough effect; inconclusive = small, poorly fitted or top-dose-only effect; inactive = flat fitted curve, though single readings scatter. For the sample, actives were picked, then their nearest neighbours and some compounds at random.
Each compound was assayed against Relaxin receptor 1 (Homo sapiens) (UniProt Q9HBX9) (assay: qHTS Assay for Agonists of the Relaxin Receptor RXFP1). Details: HEK293T-RXFP1 cAMP TR-FRET, 30 min; series mostly up to 57.5 µM; activation: at the top concentration.
Text: NIH Chemical Genomics Center [NCGC] NIH Molecular Libraries Probe Production Centers Network [MLPCN] MLPCN Grant: R03 MH085705-01A1 Assay Submitter (PI): Alexander Agoulnik NCGC Assay Overview: The relaxin hormone is involved in the variety of biological functions in normal tissues and diseases. The role of relaxin is well-established in female reproduction and parturition, mammary gland and endometrial development, maintenance of myometrial quiescence during pregnancy. Relaxin signaling through its G protein-coupled receptor (GPCR) RXFP1 results in ECM remodeling through regulation of collagen deposition, cell invasiveness, proliferation and overall tissue homeostasis. […] Recombinant human relaxin (rhRlx) is currently being tested in clinical trials as a protective agent in congestive heart failure, in treating severe preeclampsia, and as an anti-fibrotic agent in systemic sclerosis. Upon relaxin binding RXFP1 activation leads to the activation of adenylate cyclase (AC) via Gs. cAMP will activate PKA, which phosphorylates many signaling proteins. Thus, detection of cAMP increase is an easy and reliable indication of relaxin receptor activation. To screen for agonists of the relaxin receptor, a HEK293T cell line stably transfected with RXFP1 was used. RXFP1 activation was assayed by changes in cAMP levels as detected with a time-resolved fluorescence energy transfer (TR-FRET) cAMP detection kit.
NCGC Assay Protocol Summary: This is a cell-based assay for cAMP second messenger response to screen for agonists of the RXFP1 receptor. The assay was conducted in the presence of a PDE4 inhibitor (Ro 20174). The cells were lysed and the cAMP levels were measured with a TR-FRET cAMP kit. Presence of cAMP in the cell lysate disrupts binding between the cryptate-labeled anti-cAMP and d2-labeled cAMP pair, leading to a decrease in the TR-FRET signal. Data were normalized to the controls for basal activity (buffer only) and 100% activity (29 nM porcine relaxin). The EC50 values were determined from concentration-response data modeled with the standard Hill equation 1536-well assay protocol for the HEK293 RXFP1 cAMP assay: (1) Add 3 ul HEK293 RXFP1 cell culture. 2000 cells/well in DMEM/F12, 10% FBS, 1x Pen/Strep (dispensed offline with MultiDrop Combi). (2) Incubate 16-24 hr at 37C, 5% CO2. (3) Add 1 ul 400uM Ro20174 in DPBS, 0.05% BSA, 0.005% Tween 20. (3) Add 23 nl compounds in DMSO solution. Final concentration was 0.5 - 58 uM. (4) Incubate 30 min at 37C, 5% CO2. (5) Add 1 ul cAMP-d2 in lysis buffer (HTRF cAMP HiRange kit, CisBio). (6) Add 1 ul anti-cAMP antibody-cryptate in lysis buffer (HTRF cAMP HiRange kit, CisBio). (7) Incubate 30 min at room temperature. (6) Detect the assay plate in a ViewLux plate reader (PerkinElmer) with Ex=320 nm, Em1=615 nm and Em2=665 nm. Keywords: relaxin, RXFP1, RXFP2, G-protein coupled receptor, cAMP, agonist, high throughput screening, MLSMR, MLSCN, NIH Roadmap, qHTS and NCGC
% is set by controls: 0 for no effect and ±100 for the full control effect; potency is the fitted concentration of half-maximal effect.
Note: nearly all actives have a fitted effect of over 60% in size.

Sequence of Relaxin receptor 1 (Homo sapiens) (Q9HBX9 whole entry, looked up): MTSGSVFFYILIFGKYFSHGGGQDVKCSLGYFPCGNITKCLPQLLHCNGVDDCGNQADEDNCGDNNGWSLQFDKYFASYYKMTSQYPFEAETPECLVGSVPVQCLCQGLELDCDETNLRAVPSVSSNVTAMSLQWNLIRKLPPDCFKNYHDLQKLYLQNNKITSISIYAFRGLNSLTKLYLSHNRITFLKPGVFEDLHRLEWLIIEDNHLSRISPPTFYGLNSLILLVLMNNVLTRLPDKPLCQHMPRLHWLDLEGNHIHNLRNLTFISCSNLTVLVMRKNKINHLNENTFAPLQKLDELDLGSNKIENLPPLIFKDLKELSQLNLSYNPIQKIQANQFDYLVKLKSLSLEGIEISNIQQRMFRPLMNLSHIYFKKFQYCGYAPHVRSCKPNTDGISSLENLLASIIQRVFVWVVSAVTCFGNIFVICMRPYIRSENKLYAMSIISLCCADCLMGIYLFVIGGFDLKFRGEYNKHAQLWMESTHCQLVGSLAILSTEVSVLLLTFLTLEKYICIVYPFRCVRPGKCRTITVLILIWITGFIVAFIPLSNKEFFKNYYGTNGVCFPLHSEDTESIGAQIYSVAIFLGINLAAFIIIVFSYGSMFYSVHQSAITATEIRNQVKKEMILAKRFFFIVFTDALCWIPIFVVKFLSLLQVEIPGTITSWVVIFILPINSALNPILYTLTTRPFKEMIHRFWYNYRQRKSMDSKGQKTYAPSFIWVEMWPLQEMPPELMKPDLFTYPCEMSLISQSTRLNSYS

activation, inactive:
COc1ccccc1CCNC(=O)CSc1nnc2ccc(-c3cccnc3)nn12 21.2%
Cc1nnc(SCc2cccc(Cl)c2)n(N)c1=O 2.6%
O=C(CSc1ncnc2scc(-c3ccccc3)c12)NCc1ccc2c(c1)OCO2 3.7%
O=C(CN1CCN(Cc2ccc(Cl)cc2)C1=O)NCc1ccc(F)cc1 3.31%
COc1ccccc1-c1nnc(C2CCN(C(=O)c3ccc(Cl)cc3)CC2)o1 3.12%
COc1ccc(-c2cn3c(n2)sc2cc(C(=O)Nc4ccc(F)cc4)ccc23)cc1 6.49%
CCCS(=O)(=O)c1c(Nc2ccccc2C)sc(C(=O)c2ccccc2)c1N 1.63%
CCCN1C(=O)C(O)(CC(=O)c2ccc(CC)cc2)c2cc(Br)ccc21 (centres undefined) 0.237%
COc1ccc2c(c1)c(=O)c(C(=O)c1ccccc1)cn2CC(=O)Nc1ccc2c(c1)OCCO2 0.33%
Cc1cc(C)cc(OCC(=O)Nc2nc(-c3ccc(F)cc3)ns2)c1 16.4%
Cc1nn(C(=O)c2c(F)cccc2F)c(C)c1S(=O)(=O)N1CCOCC1 0.115%
CC(=O)N1CCCc2ccc(NS(=O)(=O)c3ccc(F)cc3F)cc21 -0.645%
COc1ccc(Cc2nc3ccc(C(=O)NCc4ccc(OC)cc4OC)cc3o2)cc1 -1.3%
CCCn1c(=N)n(CC(O)COc2ccccc2OC)c2ccccc21 (centres undefined) -0.0771%
CCCCC(=O)Nc1nnc(S(=O)(=O)N(C)Cc2ccco2)s1 0.754%
COCCNC(=O)c1cc(-c2cccc(Cl)c2)on1 -2.02%
O=C(CSc1nccn1-c1ccc(F)cc1)Nc1cccc2ccccc12 -0.361%
COc1ccc(CNC(=O)CSc2n[nH]c(-c3ccc(F)cc3)n2)cc1 1.03%
O=C(Nc1ccc2nc(SCC(=O)N3CCCc4ccccc43)sc2c1)c1ccc(Cl)cc1 -0.685%
CCN(CC)c1ccc(C2C(C(N)=O)=C(C)Nc3nc(SCc4ccccc4)nn32)cc1 (centres undefined) 3.85%
CCOc1ccc(S(=O)(=O)N(CC(=O)NCCSCc2ccc(C)cc2)c2ccccc2)cc1 0.384%
O=C(Cn1nc(Cc2cccnc2)c2ccccc2c1=O)N1CCN(c2ccccc2F)CC1 1.65%
CCN(CC)S(=O)(=O)c1ccc(C(=O)N=c2sc3cccc(OC)c3n2C)cc1 3.69%
CCC(=O)Nc1ccccc1-c1nc2ccccc2n(CC(=O)Nc2ccc(C)c(C)c2)c1=O -4.71%
FC(F)(F)c1cc(Nc2nc3ccccc3c3nncn23)ccc1Cl 2.38%
NS(=O)(=O)c1ccc(CCNC(=O)CCCCCn2c(=O)[nH]c3ccccc3c2=O)cc1 0.989%
COc1ccc(Cn2ccnc2SCC(=O)Nc2ccc3c(c2)OCO3)cc1 0.543%
CC(=O)c1ccc(NC(=O)CCc2nc(-c3ccc(C)cc3)no2)cc1 5.37%
Cc1ccc(NC(=O)CCCn2c(=O)c3cccn3c3ccccc32)cc1Cl -3.2%
O=c1cc(-c2ccccc2)n2c(SCc3ccccc3)nnc2[nH]1 6.6%
CCOC(=O)c1ccc(N2C(=O)c3[nH]nc(-c4ccccc4)c3C2c2ccc(C(C)C)cc2)cc1 (centres undefined) 1.54%
COc1cccc(C(=O)Nc2nnc(S(=O)(=O)N(C)c3ccccc3)s2)c1 1.2%
Cc1ccc(Nc2c(-c3ccc(Cl)cc3)nc3sccn23)c(C)c1 0.704%
CCC(C)Nc1oc(-c2ccc(COc3ccc(Cl)cc3)o2)nc1C#N (centres undefined) 0.927%
COc1ccc(CNC(=O)c2cc3c(=O)[nH]c4ccccc4c3s2)cc1 20.9%
O=C(CSc1nccn1C1CCCC1)Nc1cc(C(F)(F)F)ccc1Cl 1.18%
COC(=O)c1ccc(CSc2ccc3nnc(-c4ccccc4)n3n2)o1 7.04%
CC1Cc2cc(S(=O)(=O)CCC(=O)Nc3ccc(F)c(Cl)c3)ccc2N1C(=O)C1CC1 (centres undefined) -0.89%
COc1ccc(CCNC(=O)CCCCn2c(=O)c3ccccc3n(Cc3ccccc3C)c2=O)cc1OC -0.919%
COc1ccc(Br)cc1CNC(=O)c1cc(=O)[nH]c2ccc(S(=O)(=O)N3CCCC3)cc12 2.91%
COc1ccccc1OCC(=O)Nc1nnc2n1CCS2 3.18%
CCCC(=O)Nc1cc2nn(-c3ccccc3)nc2cc1C 1.57%
O=C(Nc1ccccc1Br)c1cc(CN2CCCC2)on1 2.48%
CCCCNC(=O)CSc1nc2cc3c(cc2c(=O)n1CCCCCC(=O)NCc1ccc2c(c1)OCO2)OCO3 0.833%
Cc1cc2c(cc3c(SCc4nc(-c5ccccc5)oc4C)nnc(C)n32)o1 21.8%
Cc1ccc(C)n1-c1nnc(N2CCC(C(=O)NCc3ccccc3Cl)CC2)s1 -1.52%
COc1ccc(-c2cn3c(n2)sc2cc(C(=O)Nc4ccccc4F)ccc23)cc1 12.7%
COc1cccc(Cn2c(CNS(=O)(=O)c3ccc(Cl)s3)nc3cccnc32)c1 1.25%
COc1ccc(C(=O)COC(=O)c2nn(C)c(=O)c3ccccc23)c(OC)c1 2.52%
Cn1nnnc1SCCNCc1ccc(Cl)c(Cl)c1 6.77%
O=C1CN(C(=O)Nc2ccccc2C(F)(F)F)C(c2ccccc2)c2c(sc3c2CCCC3)N1 (centres undefined) -3.54%
Fc1ccc(-c2nn(-c3ccccc3Cl)c3c2cnc2ccccc23)cc1 1.05%
Cc1nn2c(=O)cc(COC(=O)c3cccc(NC(=O)COc4ccccc4Cl)c3)nc2s1 0.441%
Cc1cccc(N2CCN(C(=O)CCn3c(=O)c4cccn4c4cccnc43)CC2C)c1 (centres undefined) 0.827%
COc1cccc(-c2nc(CS(=O)(=O)CC(=O)N3CCN(c4cc(C)ccc4C)CC3)c(C)o2)c1 -2.79%
O=C(COc1ccc2c3c(c(=O)oc2c1)CCC3)NC1CCCCC1 3.76%
CCC(C)c1ccc2oc(-c3ccc(NC(=O)c4cc5ccccc5o4)cc3)nc2c1 (centres undefined) 13.4%
CCc1ccc(CN(Cc2ccco2)C(=O)COc2ccc(Cl)c(C)c2)cc1 -2.55%
CCOc1ccccc1C(=O)NCC(c1ccc(N(C)C)cc1)N1CCCC1 (centres undefined) -0.212%
Cc1cccc(Nc2cc(C)nc(-n3nc(C)cc3C)n2)c1 2.8%
Cc1ccc2oc(=O)c3cnn(CC(=O)NCc4ccccc4Cl)c3c2c1 11.8%
Cc1ccc(-c2cnc(NCc3ccc(C(C)C)cc3)n2C)cc1 2.92%
COc1ccc(/C=C/c2nc(C#N)c(NCc3ccc(F)cc3)o2)cc1OC 7.14%
COc1cccc(-c2nnc3n(CCc4ccccc4)c(=O)c4ccccc4n23)c1O -6.16%
CCCSc1ncc(Cl)c(C(=O)Nc2sc3c(c2C(=O)NCCOC)CCCC3)n1 0.71%
O=C(COc1ccccc1Cl)Nc1ccc2nc(SCC(=O)N3CCCC3)sc2c1 -0.6%
Cc1ccc(CNC(=O)CCc2c(C)nn(-c3ccc(N4CCCC4)nn3)c2C)cc1 1.44%
Cc1cc(C)c(NC(=O)CN2C(=O)c3cccnc3Oc3ccc(Cl)cc32)c(C)c1 -0.402%
Cc1cccc(CSc2nc3ccncc3n2CC(=O)N(C)C2CCCCC2)c1 26.3%
O=C(CSc1nccn1Cc1ccc(F)cc1)NCc1ccccc1 1.6%
Cc1ccc(NC(=O)CSc2nnc3[nH]c(=O)cc(C)n23)cc1Cl 1.96%
COc1ccc(-c2nc(SCC(=O)N3CCCCC3C)n[nH]2)cc1 (centres undefined) 4.16%
O=C(c1cccc(Br)c1)N1CCN(Cc2cc(=O)n3nc(-c4ccccc4)sc3n2)CC1 0.565%
Cc1ccc(-n2cnc3cc(C(=O)NCCC4=CCCCC4)ccc32)cc1Cl -0.218%
Brc1ccc2c(c1)NC(c1cccnc1)=NC(c1ccccc1)=N2 2.1%
CCc1cnc2c(c1SCC(=O)N1CCC(C)CC1)c(=O)n(C)c(=O)n2C 12.8%
Cc1cc(C)c(/C=C/c2onc(C)c2S(=O)(=O)N2CCC(C(=O)Nc3ccc(Cl)cc3C)CC2)c(C)c1 0.56%
CCCNC(=O)c1ccc2c(c1)ncn2-c1ccc(C)cc1C -0.066%
COc1ccc(S(=O)(=O)NCc2cccn2Cc2cccc(C)c2)cc1Cl 3.64%
CCOC(=O)N1CCc2c(sc(NCc3cccc(F)c3)c2C(=O)Nc2ccccc2OCC)C1 3.22%
COc1cccc(OCCn2c(-c3ccc(Br)cc3)nc3ccccc3c2=O)c1 -2.88%
O=C(CCS(=O)(=O)c1ccc2c(c1)NC(=O)CO2)Nc1cccc(C(F)(F)F)c1 -0.361%
CCOc1ccc(C(=O)/C=C/c2cn(CC(O)CN3CCCCCC3)c3ccccc23)cc1 (centres undefined) -1.71%
COc1ccc(N2CCN(C(=O)CSCc3nc(-c4ccccc4Cl)oc3C)CC2)cc1 0.152%
Cc1ccc(NC(=O)NC(C)c2c(-n3cccc3)sc(C)c2C)c(C)c1 (centres undefined) -0.32%
CCc1cc2c(cc3c(=O)n(CC(=O)NCc4cccc(Cl)c4)nc(CC)n32)s1 12.2%
Cc1ccc(-n2ncc3c(N4CCC(C(N)=O)CC4)ncnc32)cc1 16.5%
COC(=O)c1ccc(NC(=O)CCc2c(C)nc3c(c(C)nn3-c3ccc(C)cc3)c2C)cc1 -1.04%
CCCCOc1ccc(CN2C(=O)C(=O)c3cc(Br)cc(C)c32)cc1OC 0.139%
CCOc1ccccc1CNC(=O)Nc1cn(CC(C)C)c(=O)c2ccccc12 -0.657%
CN(Cc1ccccc1)C(=O)c1cn(C)c2ccc(S(=O)(=O)N3CCCCC3)cc2c1=O -0.519%
Cc1ccccc1CNC(=O)Cn1c(C)c2cnn(-c3ccccc3)c(=O)c2c1C 1.46%
Cc1ccc2oc3c(c(=O)c2c1)C(c1ccc(O)cc1)N(Cc1ccc2c(c1)OCO2)C3=O (centres undefined) -0.0237%

Potency, active:
CCCC(=O)Nc1ncnc2c1ncn2[C@@H]1O[C@@H]2OP(=O)(O)OC[C@H]2[C@H]1OC(=O)CCC 0.631 µM
Cc1cc2c(cc3c(SCc4cccc(Cl)c4)nnc(C)n32)o1 22.4 µM
COc1ccc(C(=O)COC(=O)Cn2cnc3c2c(=O)n(C)c(=O)n3C)c(OC)c1 15.8 µM
CC1(C)Cc2nc3sc4c(SCC(=O)NC(c5ccccc5)c5ccccc5)ncnc4c3cc2CO1 3.16 µM
CCOC(=O)c1sc(=NC(=O)c2ccc(Br)cc2)n(C)c1C 17.8 µM
CCCCn1c(SCC(=O)N2CCOCC2)nc2c1c(=O)n(C)c(=O)n2C 15.8 µM

— PubChem BioAssay AID2676 (National Center for Advancing Translational Sciences (NCATS), 2010)
